# In ChEMBL document CHEMBL1961873, “Compounds: GSK PKIS; Assays: Nanosyn kinase panel” (2012):
# Tests used:
# [1] = target: Sphingosine kinase 1 (Homo sapiens) (UniProt Q9NYA1); details: at 1 µM;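 further: mean SPHK1 inhibition value reported from the GSK PKIS kinase panel screen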
# [2] = target: T1, Sphingosine kinase 2 (Homo sapiens) (UniProt Q9NRA0); details: at 0.1 µM
# T1 sequence (whole entry): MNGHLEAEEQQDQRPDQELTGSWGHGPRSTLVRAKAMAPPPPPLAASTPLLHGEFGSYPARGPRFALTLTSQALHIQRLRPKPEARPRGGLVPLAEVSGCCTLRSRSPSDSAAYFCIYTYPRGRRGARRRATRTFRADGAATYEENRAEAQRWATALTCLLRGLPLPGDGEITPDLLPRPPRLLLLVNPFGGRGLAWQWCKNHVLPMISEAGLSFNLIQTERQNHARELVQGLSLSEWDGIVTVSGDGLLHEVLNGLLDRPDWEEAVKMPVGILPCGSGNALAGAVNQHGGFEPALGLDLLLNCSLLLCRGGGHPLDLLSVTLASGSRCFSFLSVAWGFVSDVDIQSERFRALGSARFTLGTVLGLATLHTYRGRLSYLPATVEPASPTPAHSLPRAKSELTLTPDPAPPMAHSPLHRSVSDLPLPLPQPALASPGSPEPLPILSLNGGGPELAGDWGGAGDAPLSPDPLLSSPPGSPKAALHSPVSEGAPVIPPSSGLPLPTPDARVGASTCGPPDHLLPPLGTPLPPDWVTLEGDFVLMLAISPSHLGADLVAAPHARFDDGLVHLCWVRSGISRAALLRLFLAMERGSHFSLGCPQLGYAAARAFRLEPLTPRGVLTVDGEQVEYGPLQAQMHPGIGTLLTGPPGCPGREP
# [3] = target: T1, Sphingosine kinase 2 (Homo sapiens); details: at 1 µM
# [4] = target: Casein kinase II subunit alpha (Homo sapiens) (UniProt P68400); details: at 0.1 µM
# [5] = target: Casein kinase II subunit alpha (Homo sapiens) (UniProt P68400); details: at 1 µM
# [6] = target: T2, Inhibitor of nuclear factor kappa-B kinase subunit alpha (Homo sapiens) (UniProt O15111); details: at 0.1 µM
# T2 sequence (whole entry): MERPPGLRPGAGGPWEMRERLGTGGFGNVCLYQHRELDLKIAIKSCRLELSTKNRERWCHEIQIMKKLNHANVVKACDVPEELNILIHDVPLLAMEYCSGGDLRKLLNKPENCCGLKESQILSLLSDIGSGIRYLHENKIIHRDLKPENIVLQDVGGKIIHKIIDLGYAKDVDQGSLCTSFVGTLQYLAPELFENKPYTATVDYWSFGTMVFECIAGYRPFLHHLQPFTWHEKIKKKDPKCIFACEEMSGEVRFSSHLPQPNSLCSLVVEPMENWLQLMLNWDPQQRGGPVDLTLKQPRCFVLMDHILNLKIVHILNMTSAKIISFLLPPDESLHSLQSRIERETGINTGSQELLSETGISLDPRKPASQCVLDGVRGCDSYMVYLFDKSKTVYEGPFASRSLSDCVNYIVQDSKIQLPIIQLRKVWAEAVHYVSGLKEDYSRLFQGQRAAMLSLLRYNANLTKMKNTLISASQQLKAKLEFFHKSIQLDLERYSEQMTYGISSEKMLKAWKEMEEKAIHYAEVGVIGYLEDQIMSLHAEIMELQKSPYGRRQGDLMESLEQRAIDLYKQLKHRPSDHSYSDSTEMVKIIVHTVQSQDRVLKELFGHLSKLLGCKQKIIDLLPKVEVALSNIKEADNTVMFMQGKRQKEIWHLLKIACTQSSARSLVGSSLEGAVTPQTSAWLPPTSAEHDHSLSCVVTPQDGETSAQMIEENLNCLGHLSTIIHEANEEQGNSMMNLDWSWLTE
# [7] = target: T2, Inhibitor of nuclear factor kappa-B kinase subunit alpha (Homo sapiens); details: at 1 µM
# [8] = target: T3, Inhibitor of nuclear factor kappa-B kinase subunit beta (Homo sapiens) (UniProt O14920); details: at 0.1 µM
# T3 sequence (whole entry): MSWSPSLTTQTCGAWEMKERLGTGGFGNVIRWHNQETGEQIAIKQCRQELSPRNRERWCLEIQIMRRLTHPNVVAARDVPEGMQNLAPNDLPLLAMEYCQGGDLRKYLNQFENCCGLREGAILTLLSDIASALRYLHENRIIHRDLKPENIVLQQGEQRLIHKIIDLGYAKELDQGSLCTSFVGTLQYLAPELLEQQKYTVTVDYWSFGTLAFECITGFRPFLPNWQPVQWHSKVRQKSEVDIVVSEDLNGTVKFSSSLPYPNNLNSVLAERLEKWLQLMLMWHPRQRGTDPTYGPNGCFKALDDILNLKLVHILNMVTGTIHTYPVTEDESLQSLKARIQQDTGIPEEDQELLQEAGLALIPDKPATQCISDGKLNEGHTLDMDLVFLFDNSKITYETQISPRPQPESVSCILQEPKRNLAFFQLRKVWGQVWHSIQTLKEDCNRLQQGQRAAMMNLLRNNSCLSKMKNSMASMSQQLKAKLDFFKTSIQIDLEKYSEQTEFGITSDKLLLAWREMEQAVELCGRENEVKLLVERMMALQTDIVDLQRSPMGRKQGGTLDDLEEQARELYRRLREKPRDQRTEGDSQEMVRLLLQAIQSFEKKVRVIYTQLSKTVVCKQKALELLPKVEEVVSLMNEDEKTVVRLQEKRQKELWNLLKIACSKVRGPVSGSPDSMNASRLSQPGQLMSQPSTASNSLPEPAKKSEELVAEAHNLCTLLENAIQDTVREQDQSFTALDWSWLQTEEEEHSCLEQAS
# [9] = target: T3, Inhibitor of nuclear factor kappa-B kinase subunit beta (Homo sapiens); details: at 1 µM
# [10] = target: T4, Inhibitor of nuclear factor kappa-B kinase subunit epsilon (Homo sapiens) (UniProt Q14164); details: at 0.1 µM
# T4 sequence (whole entry): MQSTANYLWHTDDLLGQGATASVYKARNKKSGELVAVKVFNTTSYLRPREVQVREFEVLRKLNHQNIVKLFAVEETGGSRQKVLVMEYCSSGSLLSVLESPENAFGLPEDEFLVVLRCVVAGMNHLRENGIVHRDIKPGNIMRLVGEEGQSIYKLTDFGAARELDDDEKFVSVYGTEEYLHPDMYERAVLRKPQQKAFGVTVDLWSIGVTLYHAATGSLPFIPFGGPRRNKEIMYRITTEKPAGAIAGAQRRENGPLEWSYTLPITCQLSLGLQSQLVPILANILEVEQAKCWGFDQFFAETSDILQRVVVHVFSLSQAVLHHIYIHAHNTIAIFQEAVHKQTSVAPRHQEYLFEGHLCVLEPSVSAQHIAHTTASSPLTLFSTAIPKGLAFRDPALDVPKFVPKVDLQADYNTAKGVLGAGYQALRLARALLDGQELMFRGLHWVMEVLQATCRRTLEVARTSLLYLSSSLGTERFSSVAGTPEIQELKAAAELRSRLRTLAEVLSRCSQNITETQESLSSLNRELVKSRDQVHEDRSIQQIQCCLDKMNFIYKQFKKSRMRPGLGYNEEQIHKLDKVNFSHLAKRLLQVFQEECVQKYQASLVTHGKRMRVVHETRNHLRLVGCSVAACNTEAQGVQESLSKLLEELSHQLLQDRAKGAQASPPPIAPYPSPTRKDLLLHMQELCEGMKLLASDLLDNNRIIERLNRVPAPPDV
# [11] = target: T4, Inhibitor of nuclear factor kappa-B kinase subunit epsilon (Homo sapiens); details: at 1 µM
# [12] = target: T5, Serine/threonine-protein kinase Nek1 (Homo sapiens) (UniProt Q96PY6); details: at 0.1 µM
# T5 sequence (whole entry): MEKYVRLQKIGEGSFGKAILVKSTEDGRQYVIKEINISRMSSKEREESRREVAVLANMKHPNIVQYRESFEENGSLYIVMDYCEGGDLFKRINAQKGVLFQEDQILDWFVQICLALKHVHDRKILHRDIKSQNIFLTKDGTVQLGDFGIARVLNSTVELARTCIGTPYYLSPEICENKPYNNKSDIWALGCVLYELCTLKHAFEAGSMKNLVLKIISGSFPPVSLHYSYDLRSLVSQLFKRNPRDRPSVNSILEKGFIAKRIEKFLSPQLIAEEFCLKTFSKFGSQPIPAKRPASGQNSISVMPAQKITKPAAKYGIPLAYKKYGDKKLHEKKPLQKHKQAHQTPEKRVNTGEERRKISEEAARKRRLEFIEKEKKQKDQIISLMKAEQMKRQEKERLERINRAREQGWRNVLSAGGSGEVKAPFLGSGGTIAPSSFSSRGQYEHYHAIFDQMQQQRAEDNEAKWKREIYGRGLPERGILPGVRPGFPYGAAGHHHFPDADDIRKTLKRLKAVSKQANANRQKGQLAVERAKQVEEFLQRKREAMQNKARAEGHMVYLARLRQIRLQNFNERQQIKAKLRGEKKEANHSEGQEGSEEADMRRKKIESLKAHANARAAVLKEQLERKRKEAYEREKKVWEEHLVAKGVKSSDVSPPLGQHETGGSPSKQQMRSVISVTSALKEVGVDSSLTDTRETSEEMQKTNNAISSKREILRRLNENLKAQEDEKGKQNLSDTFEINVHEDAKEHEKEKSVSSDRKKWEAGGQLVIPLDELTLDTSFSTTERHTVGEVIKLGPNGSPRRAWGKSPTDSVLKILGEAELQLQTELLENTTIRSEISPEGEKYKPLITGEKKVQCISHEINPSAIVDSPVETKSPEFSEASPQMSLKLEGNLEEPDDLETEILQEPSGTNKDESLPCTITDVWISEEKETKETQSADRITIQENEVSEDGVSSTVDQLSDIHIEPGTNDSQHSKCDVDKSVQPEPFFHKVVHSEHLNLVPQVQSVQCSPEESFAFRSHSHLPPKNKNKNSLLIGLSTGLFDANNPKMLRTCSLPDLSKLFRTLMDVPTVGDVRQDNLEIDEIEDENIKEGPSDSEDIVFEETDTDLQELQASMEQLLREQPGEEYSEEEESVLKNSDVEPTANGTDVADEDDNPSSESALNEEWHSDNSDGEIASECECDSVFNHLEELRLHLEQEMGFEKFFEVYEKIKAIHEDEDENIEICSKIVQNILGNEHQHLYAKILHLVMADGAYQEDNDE
# [13] = target: T5, Serine/threonine-protein kinase Nek1 (Homo sapiens); details: at 1 µM
# [14] = target: T6, Serine/threonine-protein kinase Nek2 (Homo sapiens) (UniProt P51955); details: at 0.1 µM
# T6 sequence (whole entry): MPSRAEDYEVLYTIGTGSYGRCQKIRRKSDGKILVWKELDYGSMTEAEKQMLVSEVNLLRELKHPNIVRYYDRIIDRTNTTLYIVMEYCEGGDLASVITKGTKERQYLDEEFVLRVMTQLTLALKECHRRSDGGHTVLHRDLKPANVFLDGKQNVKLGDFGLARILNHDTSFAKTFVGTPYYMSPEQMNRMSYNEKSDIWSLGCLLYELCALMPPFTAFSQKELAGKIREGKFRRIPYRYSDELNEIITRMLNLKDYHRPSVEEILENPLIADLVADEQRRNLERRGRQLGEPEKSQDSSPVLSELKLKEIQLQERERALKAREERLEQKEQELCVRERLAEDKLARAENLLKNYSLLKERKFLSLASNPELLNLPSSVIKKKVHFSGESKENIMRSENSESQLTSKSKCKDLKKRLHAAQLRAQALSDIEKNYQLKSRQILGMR
# [15] = target: T6, Serine/threonine-protein kinase Nek2 (Homo sapiens); details: at 1 µM
# [16] = target: Serine/threonine-protein kinase Nek6 (Homo sapiens) (UniProt Q9HC98); details: at 0.1 µM
# [17] = target: Serine/threonine-protein kinase Nek6 (Homo sapiens) (UniProt Q9HC98); details: at 1 µM
# [18] = target: Serine/threonine-protein kinase Nek7 (Homo sapiens) (UniProt Q8TDX7); details: at 0.1 µM
# [19] = target: Serine/threonine-protein kinase Nek7 (Homo sapiens) (UniProt Q8TDX7); details: at 1 µM
# [20] = target: T7, Serine/threonine-protein kinase Nek9 (Homo sapiens) (UniProt Q8TD19); details: at 0.1 µM;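 further: reported value is the mean percent inhibition of NEK9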
# T7 sequence (whole entry): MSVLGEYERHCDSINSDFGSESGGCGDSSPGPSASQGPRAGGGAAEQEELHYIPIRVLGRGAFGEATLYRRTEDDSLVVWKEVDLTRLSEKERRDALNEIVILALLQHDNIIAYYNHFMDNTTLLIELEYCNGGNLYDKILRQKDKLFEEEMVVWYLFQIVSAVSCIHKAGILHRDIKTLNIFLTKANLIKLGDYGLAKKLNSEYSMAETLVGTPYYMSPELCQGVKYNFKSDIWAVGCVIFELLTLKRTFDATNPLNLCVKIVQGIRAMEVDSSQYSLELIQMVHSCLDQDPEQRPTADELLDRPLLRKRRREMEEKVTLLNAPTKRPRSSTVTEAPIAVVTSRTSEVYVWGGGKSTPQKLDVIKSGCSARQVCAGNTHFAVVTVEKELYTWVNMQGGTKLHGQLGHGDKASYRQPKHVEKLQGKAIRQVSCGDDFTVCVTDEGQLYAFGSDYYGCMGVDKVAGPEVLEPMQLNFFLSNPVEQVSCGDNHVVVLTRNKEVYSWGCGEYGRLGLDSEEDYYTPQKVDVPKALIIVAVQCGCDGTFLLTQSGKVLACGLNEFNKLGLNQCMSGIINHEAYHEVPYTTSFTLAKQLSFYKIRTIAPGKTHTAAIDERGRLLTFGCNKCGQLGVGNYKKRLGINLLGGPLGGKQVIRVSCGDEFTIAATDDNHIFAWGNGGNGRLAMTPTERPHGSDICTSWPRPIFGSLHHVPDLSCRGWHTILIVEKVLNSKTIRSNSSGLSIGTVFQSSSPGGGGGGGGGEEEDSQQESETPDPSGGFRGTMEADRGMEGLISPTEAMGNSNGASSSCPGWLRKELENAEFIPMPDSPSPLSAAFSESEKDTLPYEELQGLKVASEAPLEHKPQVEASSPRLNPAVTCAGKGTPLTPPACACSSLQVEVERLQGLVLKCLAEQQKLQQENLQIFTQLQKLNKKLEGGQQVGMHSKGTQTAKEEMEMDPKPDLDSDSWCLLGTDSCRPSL
# Serine/threonine-protein kinase Nek7 (Homo sapiens), sequence (Q8TDX7 whole entry, looked up): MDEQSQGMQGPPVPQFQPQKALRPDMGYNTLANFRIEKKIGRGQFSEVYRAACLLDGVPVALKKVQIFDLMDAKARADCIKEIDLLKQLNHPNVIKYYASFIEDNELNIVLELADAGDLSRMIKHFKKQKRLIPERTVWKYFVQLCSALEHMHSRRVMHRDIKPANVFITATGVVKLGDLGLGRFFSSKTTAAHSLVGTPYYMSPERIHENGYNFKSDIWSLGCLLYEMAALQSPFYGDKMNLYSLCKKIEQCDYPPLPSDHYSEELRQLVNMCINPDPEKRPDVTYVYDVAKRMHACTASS
# Serine/threonine-protein kinase Nek6 (Homo sapiens), sequence (Q9HC98 whole entry): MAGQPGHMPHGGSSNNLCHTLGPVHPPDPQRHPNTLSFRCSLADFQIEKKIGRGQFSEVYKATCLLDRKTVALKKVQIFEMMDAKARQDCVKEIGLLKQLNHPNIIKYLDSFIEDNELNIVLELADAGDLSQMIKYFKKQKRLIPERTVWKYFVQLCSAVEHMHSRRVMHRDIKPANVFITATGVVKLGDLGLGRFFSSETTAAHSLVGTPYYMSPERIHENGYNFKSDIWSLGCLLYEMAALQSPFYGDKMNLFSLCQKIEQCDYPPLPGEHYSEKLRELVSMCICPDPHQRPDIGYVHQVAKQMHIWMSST
# Casein kinase II subunit alpha (Homo sapiens), sequence (P68400 whole entry, looked up): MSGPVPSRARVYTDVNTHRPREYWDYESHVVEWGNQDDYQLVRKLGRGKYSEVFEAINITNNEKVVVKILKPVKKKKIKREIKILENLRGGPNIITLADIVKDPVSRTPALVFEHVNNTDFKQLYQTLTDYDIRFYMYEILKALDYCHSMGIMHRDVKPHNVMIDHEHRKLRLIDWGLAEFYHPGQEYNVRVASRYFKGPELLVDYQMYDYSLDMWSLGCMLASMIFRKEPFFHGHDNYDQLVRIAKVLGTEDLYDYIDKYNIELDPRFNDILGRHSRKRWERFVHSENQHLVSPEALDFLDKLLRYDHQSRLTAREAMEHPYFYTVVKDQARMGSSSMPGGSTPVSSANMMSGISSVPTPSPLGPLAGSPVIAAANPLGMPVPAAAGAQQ
# Sphingosine kinase 1 (Homo sapiens), sequence (Q9NYA1 whole entry): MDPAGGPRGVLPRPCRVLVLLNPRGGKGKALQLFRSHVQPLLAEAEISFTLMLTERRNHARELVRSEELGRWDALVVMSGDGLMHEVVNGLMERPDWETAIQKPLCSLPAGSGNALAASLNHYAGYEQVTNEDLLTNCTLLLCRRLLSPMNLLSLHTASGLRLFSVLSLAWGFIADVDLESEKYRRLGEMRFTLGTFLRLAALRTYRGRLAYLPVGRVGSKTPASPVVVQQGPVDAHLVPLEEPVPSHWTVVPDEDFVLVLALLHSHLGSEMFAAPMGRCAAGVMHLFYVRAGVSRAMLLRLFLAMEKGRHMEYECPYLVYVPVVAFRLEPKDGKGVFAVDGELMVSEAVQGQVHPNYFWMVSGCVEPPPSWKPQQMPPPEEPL
structure (smiles),measurement,setting,value
Cc1ccc(NC(=O)c2ccnc(N3CCCC3)c2)cc1-c1ccc(C(=O)NCC2CC2)cc1,inhibition,[1],0.63%
same,inhibition,[2],0.74%
same,inhibition,[3],-0.47%
same,inhibition,[4],7.04%
same,inhibition,[5],4.49%
same,inhibition,[6],0.55%
same,inhibition,[7],0.16%
same,inhibition,[8],9.14%
same,inhibition,[9],9.33%
same,inhibition,[10],5.82%
same,inhibition,[11],5.3%
same,inhibition,[12],2.74%
same,inhibition,[13],2.36%
same,inhibition,[14],5.44%
same,inhibition,[15],5.04%
same,inhibition,[16],1.43%
same,inhibition,[17],0.15%
same,inhibition,[18],6.37%
same,inhibition,[19],4.61%
same,inhibition,[20],5.79%
